Source: PubChem BioAssay (EPA / NIEHS)
The source made the active and inactive calls. How the source made its calls: active means hit-call score of the fitted dose curve at least 0.9, where 1 is the maximum; inactive means score below 0.9.

read-out: Phosphatase and tensin (PTEN), PTEN (gene 5728); test: LTEA_HepaRG_PTEN: Life Technologies and Expression Analysis (LTEA) Assay for Phosphatase and tensin (PTEN) using HepaRG (AID 2283523); conditions: mRNA level, 48 h; actives raise or lower the signal
Protocol: LTEA_HepaRG is a cell based, multiplexed-readout assay that uses HepaRG, a human liver cell line, with measurements taken at 48 hours after chemical dosing on a 96-well plate.LTEA_HepaRG_PTEN is one of 102 assay component(s) measured in the LTEA HepaRG cell culture assay. It is a marker of Cell proliferation, survival, death.Data from the assay component LTEA_HepaRG_PTEN was analyzed into 1 endpoint. This assay endpoint, LTEA_HepaRG_PTEN, was analyzed with bidirectional fitting relative to DMSO as the negative control and baseline of activity. Using a type of inducible reporter, measures of mRNA induction for gain or loss-of-signal activity can be used to understand regulation of transcription factor activity. To generalize the intended target to other relatable targets, this assay endpoint is annotated to the phosphatase intended target family, where the subfamily is dual-specific phosphatase.
A total of 1060 chemcials from the ToxCast library were tested in eight-point concentration-response experiments. Cell culture and cytotoxicity assays were conducted at Thermo Fisher Scientific's Custom Services facility (Madison, WI). A single lot of human HepaRG cells (Thermo Fisher Scientific, Frederick, MD) was used for the cell culture experiments. 96-well format collagen type I coated plates of human HepaRG cells were prepared using established methods. Briefly, cryopreserved HepaRG cells were thawed, plated at a density of approximately 100,000 cells/well in HepaRG Thaw, Plate, and General Purpose media (HPRG770, Thermo Fisher Scientific), and incubated for 48 hours. 0.5% DMSO was selected as vehicle control to balance the requisite need of DMSO in HepaRG cultures to maintain differentiation (for example, baseline metabolism, proportions of hepatocytes vs. cholangiocytes), while enabling further hepatic receptor pathway activation (for example, PXR and CAR) in response to chemical exposure. 48 hours after plating, the culture medium was replaced with HepaRG Serum-Free Incudtion Media. Cells were exposed to each test chemical in duplicate and maintained in CO2 incubators for another 48 hours. Chemical plates were thawed to room temperature and 200x concentrations of treatment groups were prepared. 8-point conentration-reponse curves were made with the highest exposure at 100 uM, followed by half-log dilutions, all in 0.5% DMSO. Each test plate contained variouse controls, induction positive controls (1mM phenobarbital), cytotoxicity positive controls ([…] aflatoxin B1), vehicle controls (0.5% DMSO), and total lysis controls (0.5% DMSO). Cell morphology images were taken using an Essen IncuCyte FLR automated microscope, with six 96-well plates imaged in about 24 minutes. Images were captured and exported and JPEG files. Spent culture media was transfered to black-well plates for the LDH assay, and remaining media was sorted at -80 C for later use. Cells were treated with RLT buffer and frozen until shipped for gene expression analysis. Total RNA was isolated from the cell suspension in 75 uL of Buffer RLT (Qiagen, Germantown, MD 20874) by Quintiles/Expression Analysis (Durham, NC) using a custom isolation procedure. Total RNA from each plate well was transferred to a preamplification plate. Fluidigm's 96.96 Dynamic ArrayTM (Fluidigm, Amsterdam, the Netherlands) technology was used for gene expression analyses by quantitative reverse transcription polymerase chain reaction (qRT-PCR, performed by Quintiles/Expression Analysis, Durham, NC)89. Standard TaqManTM Assays (Applied Biosystems/ThermoFisher Scientific, Foster City, CA) were used to assess the expression of 93 genes selected based on their selectivity and sensitivity to important hepatic receptors known to be modulated by environmental chemicals; importance in human hepatocyte functionality; and hepatotoxicity. […]

Structure (SMILES)	outcome	AC50
Nc1ccc2c(c1)C(=O)c1ccccc1C2=O	inactive	
CCNc1cccc(C)c1	inactive	
Cc1nc(C)nc(N2C[C@@H](C)N(c3ccnc([C@@H](C)O)n3)[C@@H](C)C2)n1	inactive	
O=c1[nH]cc(F)c(=O)[nH]1	inactive	
COc1cc(C=O)ccc1O	inactive	
CC(=O)OCCOCCOCCOC(C)=O	inactive	
Cc1nc(-c2ccc3c(c2)CCN(CCC2CCC(NC(=O)/C=C/c4ccc(F)cc4)CC2)CC3)no1 (stereo not given)	inactive	
CN[C@H]1CC[C@@H](c2ccc(Cl)c(Cl)c2)c2ccc(S(N)(=O)=O)cc21	inactive	
Cc1ccc(N(C)C)cc1	inactive	
CCCCOC(=O)CCCCCCCCC(=O)OCCCC	inactive	
C=CCc1ccc(O)c(OC)c1	inactive	
O=C(O)Cc1ccccc1Nc1c(Cl)cccc1Cl	inactive	
C[Si]1(C)O[Si](C)(C)O[Si](C)(C)O[Si](C)(C)O1	inactive	
CN1CCN(Cc2cc(-c3ccc4[nH]c(=O)oc4c3)co2)[C@@H](c2ccc(F)cc2)C1	inactive	
CCCCCCCCCCCCCCCC	inactive	
NCC1(Cc2noc(=O)[nH]2)CCCCC1	inactive	
CCCCCCCCCCO	inactive	
Cc1cc(=O)[nH]c(=S)[nH]1	inactive	
c1cc(-c2ccncc2)ccn1	inactive	
CCCCCCCCCCCC(=O)OC	inactive	

Structure (SMILES)	outcome	AC50
CCOC(=O)C(C)(C)Oc1ccc(Cl)cc1	inactive	
CC(CO)OC(C)CO (stereo not given) (tested in a mixture with another compound)	inactive	
O=C(N[C@@H](Cc1ccccc1)[C@@H](O)C(=O)N1C[C@@H](O)[C@@H](O)C1)c1cc2cc(Cl)ccc2[nH]1	inactive	
CCCc1cc(=O)[nH]c(=S)[nH]1	inactive	
Oc1ccc2c(c1)OC[C@@H](N1CCC(O)(c3ccc(F)cc3)CC1)[C@H]2O	inactive	
CCCCCCCCCCCCCO	inactive	
Cc1c(C(=O)O)c(O)cc2c1C(=O)c1c(O)c([C@@H]3O[C@H](CO)[C@@H](O)[C@H](O)[C@H]3O)c(O)c(O)c1C2=O	inactive	
CC(C)c1ccc(C(=O)N=C(N)N)cc1S(C)(=O)=O		277 nM (active)
CC1(C)NC(=O)NC1=O	inactive	
O=C(O)CCCCC(=O)O	inactive	
Cc1ccc(C(C)C)c(O)c1	inactive	
COc1ccc(C)cc1N	inactive	
CNC(=O)[C@H]1O[C@@H](n2cnc3c(NCc4cc(Cl)ccc4OCc4cc(C)no4)ncnc32)[C@H](O)[C@@H]1N	inactive	
CCCCCCOCCO	inactive	
CCc1c(C(=O)NN2CCCCC2)nn(-c2ccc(Cl)cc2Cl)c1-c1ccc(Br)cc1	inactive	
Cc1ccc(C)c(O)c1C	inactive	
OC[C@@H](O)[C@@H](O)[C@H](O)[C@H](O)CO	inactive	
NCCO	inactive	
CN1CCCC1=O	inactive	
CC(=O)C(C)=CC1C(C)=CCCC1(C)C (stereo not given)	inactive	
